In PubChem BioAssay AID1347416 (National Center for Advancing Translational Sciences (NCATS), 2020):
The campaign covered roughly 4,100 compounds. About 1,600 (39%) were called active. Roughly 25% stayed inconclusive and do not appear here. The call rests on the fitted dose curve; in most records, active means well fitted inhibition curve with a large enough effect; inconclusive means small, poorly fitted or top-dose-only effect; inactive means no such curve, though single readings can be large or run the other way. This is one part of the list.

experiment: qHTS Validation assay for Inhibitors of Plasmodium falciparum Dd2 growth in vitro; further: nearly all actives have a fitted effect of over 70% in size; settings: P. falciparum Dd2 in RBCs, SYBR Green growth, 72 h; series mostly up to 28.7 µM; activity change, negative = inhibition: at the top concentration
Procedure, shortened: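 P. falciparum Dd2-infected red blood cells (2.5% hematocrit, 0.3% parasitemia) grown 72 h at 37 °C under 5% O2 with compounds in a titration, 29 uM to 0.5 nM final. Growth read as SYBR Green-1 fluorescence after ~16 h lysis; artesunate 300 nM as positive control.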
On the % scale 0 is the no-effect control and ±100 the full control effect; potency means the concentration at half of the fitted maximal effect.

Structure (SMILES)	Potency	activity change, negative = inhibition
CC(C)CCN1CCn2c(nn(-c3ccc([N+](=O)[O-])cc3)c2=O)C1	17.2 µM (active)	
CC(=O)N1CCc2cc(S(=O)(=O)NC(Cc3ccccc3)C(=O)Nc3cc(C)cc(C)c3)ccc21 (stereo not given)		-21.5% (inactive)
CCC(=O)C1=C(c2cccc([N+](=O)[O-])c2)N(C(=O)CC)n2c(nnc2C2CCCCC2)S1	1.88 µM (active)	
CSc1cccc(NC(=O)Cn2c(-c3ccc(F)cc3)nc(C)c(CCO)c2=O)c1	13.3 µM (active)	
COc1cc(NC2CCCCC2O)c2nc(-c3ccc(Cl)cc3)ccc2c1 (stereo not given)	5.31 µM (active)	
COc1cc(C#Cc2c(-c3cncn3C)n(C)c3ccc(-c4ccc(OC)c(OC)c4)cc23)cc(OC)c1	4.73 µM (active)	
Cn1nc(-c2nncn2CC2CC2)c2c1CCN(C(=O)c1[nH]nc3c1COc1ccccc1-3)C2		-23.7% (inactive)
CN(C)CCCNc1ccc(-c2cc(Nc3cccc(Cl)c3)ncn2)cn1	9.44 µM (active)	
CCn1cc(-c2ccncc2)cc1C(=O)NCc1cccc(OC)c1		-24.5% (inactive)
CCc1cccc(-n2c(=O)c3cccnc3n2CC(=O)NCc2ccc(C)cc2)c1	1.68 µM (active)	
COc1ccccc1NS(=O)(=O)c1cc(NC(=O)c2cccc(S(=O)(=O)N(C)C)c2)ccc1N1CCOCC1	7.5 µM (active)	
CC(C)COC(=O)/C(C#N)=C\c1ccc(-c2ccccc2Cl)o1		21.3% (inactive)
COc1ccccc1-n1c(SCC(=O)NC(C)(C)C)nc(O)cc1=O		12.2% (inactive)
COC(=O)C1=C(C)NC(C)=C(C(=O)OC(C)(C)CN(C)CCC(c2ccccc2)c2ccccc2)C1c1cccc([N+](=O)[O-])c1 (stereo not given)	2.99 µM (active)	
CCOC(=O)N1CCc2c(sc3c2c(=O)n(-c2ccccc2C(F)(F)F)c(=O)n3Cc2ccccc2C)C1	13.3 µM (active)	
Oc1ccc(Nc2ccnc3cc(Cl)ccc23)cc1	1.68 µM (active)	
CCCOc1cccc(C2c3c(oc4ccc(F)cc4c3=O)C(=O)N2Cc2ccc3c(c2)OCO3)c1 (stereo not given)		2.36% (inactive)
CCCc1noc(-c2cn(C3CCN(C(=O)Cc4cccc(F)c4)CC3)nn2)n1		-15.8% (inactive)
Oc1[nH]c2ccccc2c1N=NC(=S)N1CCOCC1	2.11 µM (active)	
CC(=O)Nc1ccc(NC(=O)Cn2ccn3nc4c(c3c2=O)CCCCC4)cc1		38.6% (inactive)

Structure (SMILES)	Potency	activity change, negative = inhibition
CC(C)CN(CCNC(=O)c1cc(-c2ccc(Cl)s2)nc2ccccc12)CC(C)C	7.5 µM (active)	
CC(=O)c1c(C)[nH]c(C(=O)COc2ccc3ccc(=O)oc3c2)c1C		-18% (inactive)
COc1ccc(-c2cc(-c3ccc(N4CCOCC4)nc3)cn3cncc23)cc1	7.69 µM (active)	
O=C(CCc1nc2ccccc2[nH]1)N1C[C@@H](CO)[C@H](c2ccccn2)C1		41.4% (inactive)
CCn1nccc1C(=O)N1CCC(C(=O)N2CCCCCCNC(=O)CC2)CC1		4.4% (inactive)
CC(C)c1noc(-c2cn(C3CCCN(C(=O)c4ccc(N(C)C)cc4)C3)nn2)n1 (stereo not given)		-13.1% (inactive)
CCN(CC)CCNC(=O)c1ccc(NC(=O)c2cccc(S(=O)(=O)N3CCc4ccccc43)c2)cc1	5.31 µM (active)	
COc1ccc(CCNC(=O)CCc2cn(Cc3ccc(F)cc3)c3ccccc23)cc1OC		-6.47% (inactive)
CCOC(=O)c1c(CN2CCN(CCO)CC2)n(-c2ccccc2)c2cc(Br)c(O)cc12	5.96 µM (active)	
Cc1cc(=O)n(CC(=O)Nc2ccc(C)c(F)c2)c(N2CCc3ccccc3C2)n1		-8.95% (inactive)
Cc1cnc(C(=O)N[C@@H]2CCC[C@@H]2C(=O)NCc2ccc3c(c2)OCO3)cn1		0.894% (inactive)
O=C(N/N=C/c1ccccn1)c1ccccc1		-1.81% (inactive)
Cc1nnc2c(N3CCN(c4ccccc4)CC3)nc3ccc(C(=O)c4ccccc4)cc3n12	0.842 µM (active)	
COc1ccc(CCN(C)C(=S)Nc2cccc(C)c2)cc1OC	2.11 µM (active)	
O=C(NCc1ccccc1F)C1CCN(C(=O)c2ncn3c2COC(c2ccc(F)cc2)C3)CC1 (stereo not given)		14.3% (inactive)
O=C(NC1=C(Nc2ccc(Cl)cc2)C(=O)c2ccccc2C1=O)c1ccccc1	0.473 µM (active)	
COc1ccc(CN2C[C@H]3CN(Cc4c[nH]c5ccccc45)CCN3C2=O)cc1	3.85 µM (active)	
c1ccc(-c2noc(-c3ccn4c(CN5CCSCC5)nnc4c3)n2)cc1		4.68% (inactive)
O=C(Nc1cccc(-c2nc3ccccc3[nH]2)c1)c1ccc(C(=O)Nc2cccc(-c3nc4ccccc4[nH]3)c2)cc1	2.66 µM (active)	
O=C(Nc1ccccc1)[C@H]1O[C@H](CCN2CCN(c3ccc(F)cc3)CC2)CC[C@@H]1O	10.9 µM (active)	

Structure (SMILES)	Potency	activity change, negative = inhibition
Cn1cccc1CN1C[C@@H](COc2ccncc2)[C@H](c2ccccn2)C1	13.3 µM (active)	
Cc1ccccc1-c1nccn2c(C3CN(Cc4ccccc4O)C3)ncc12	5.44 µM (active)	
CN(C)c1cc(N2CCCC(NC(=O)c3ccsc3)C2)ncn1 (stereo not given)		17.4% (inactive)
CCCC(C)N1CC2(CCN(C(=O)Cn3nc(C)cc3C)CC2)OC1=O (stereo not given)		20.9% (inactive)
CCc1noc(-c2ccn3c(CNC(=O)Cc4ccccc4OC)nnc3c2)n1		8.77% (inactive)
COC[C@@H]1CN(Cc2cc(OC)cc(OC)c2)C[C@H]1C(=O)N(C)C		12.8% (inactive)
COc1cc2c(cc1O)CC[n+]1cc3c(OC)c(OC)ccc3cc1-2	7.5 µM (active)	
CCCNC(=O)N1CCCCCNC(=O)CC1c1ccccc1 (stereo not given)		3.59% (inactive)
COc1ccc(C(=O)NCc2nc(-c3cccc(C)c3)no2)cc1OC		18% (inactive)
COc1ccc(C(=O)N[C@@H]2CN(Cc3cccc(OC)c3)CCC[C@H]2O)cc1	10.9 µM (active)	
CN1C(=O)CCC2(C(=O)O)CCCC=C12 (stereo not given)		19.8% (inactive)
CCCNC(=O)N1CC(Oc2cccc(-c3nc(-c4ccccc4)no3)c2)C1	13.3 µM (active)	
Cn1nc(C(=O)NCC(=O)N2CCCCCCNC(=O)CC2c2ccccc2)c2ccccc21 (stereo not given)	2.11 µM (active)	
c1ccc(COc2cncc(-c3cccnc3)c2)cc1		1.56% (inactive)
COc1cccc(NC(=O)CCc2c(C)nc3c4cccnc4nn3c2C)c1		5.09% (inactive)
Cc1ccc(C(=O)Nc2ccc(OCc3cc(=O)n4c(C)csc4n3)cc2)cc1		-7.09% (inactive)
O=c1nc2ccccn2c2ccc(S(=O)(=O)N3CCCCC3)cc12		-7.23% (inactive)
CCc1cccc2c(C(CC(=O)N3CCC(C)CC3)c3cccc(C)c3)c[nH]c12 (stereo not given)	4.73 µM (active)	
CCSc1nnc(SCC(=O)c2c(N)n(C)c(=O)n(C)c2=O)s1		-13.4% (inactive)
CCNC(=O)NC(=O)C(C)Sc1nc2ccccc2c(=O)n1-c1cccnc1 (stereo not given)		14.2% (inactive)
